These results are taken from the supplement of paper PMC10849652.

About 7,900 targets were measured; listed, in parts, are those with a hit and a random draw of the rest. About 0.6% of all pairs of compound and target were hits. Unmarked numbers belong to inactive results.

Common to all, as to test: log2 fold change, soluble protein after heating vs DMSO (PISA); higher = thermal stabilisation; K562 cells, 10 uM, 30 min; active = over 0.2 and 3.5 SD of the protein, either way, in both replicates (recomputed)
Compound in assay [1]: C#Cc1cccc(Nc2ncnc3cc(OCCOC)c(OCCOC)cc23)c1 [erlotinib]
Put shortly: (§1)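 Thermal stability values are relative to control samples and come from duplicates. They are expressed as log2 fold changes. For measurement, K562 cells (2×10^6 cells/mL) received 10 μM compound for 30 min, and aliquots were heated for 3 min over 48°C-58°C, pooled, and extracted at 4°C in PBS with 0.5% NP-40. Soluble protein, the supernatant after 21,000xg for 90 min, was quantified by TMTpro 16plex LC-MS/MS with equalised channel sums.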

Compound in assay [2]: C/C(=N\NC(=O)C1=CC(=CC=C1)S(=O)(=O)N2CCOCC2)/C3=C(C=CC(=C3)Cl)O
Put shortly:
as §1

Compound in assay [3]: C1=CC(=C(C=C1Cl)C2=NC3=NC=CN=C3C(=N2)NC4=CC=NC=C4)F
The essentials: as §1

Compound in assay [4]: C1=CC(=CC=C1C2=NC3=C(N2)C=C(C=C3)C(=O)N)OC4=CC=C(C=C4)Cl
The essentials:
as §1

Compound in assay [5]: C1=CC2=C(C=CC(=C2)/C=C\3/C(=O)NC(=NCC4=CC=CS4)S3)N=C1
The essentials: as §1

Compound in assay [6]: C1=CC2=NC=CN=C2C=C1/C=C/3\C(=O)NC(=O)S3
The essentials:
as §1

Compound in assay [7]: C1=CC=C(C=C1)C2=NC(=C(N2)C3=CC=NC=C3)C4=CC(=C(C=C4)Cl)O
The essentials:
as §1

Compound in assay [8]: C1CCN(C1)C(=O)NC2=CC=CC(=C2)NC3=NC=C(C(=N3)NCCC4=CN=CN4)Br
The essentials:
as §1

Compound in assay [9]: C1CN(CCC1(CC2=CC=C(C=C2)Cl)N)C3=NC=NC4=C3C=CN4
The essentials:
as §1

Compound in assay [10]: C1COCCN1CCN2C3=CC=CC=C3N=C2NC(=O)C4=CC(=CC=C4)[N+](=O)[O-] [IRAK-1-4 Inhibitor I]
The essentials: as §1

Compound in assay [11]: C=CC(=O)N1CCC[C@@H](n2nc(-c3ccc(Oc4ccccc4)cc3)c3c(N)ncnc32)C1 [ibrutinib]
The essentials:
as §1

Compound in assay [12]: CC(=O)c1cnc2ccc(-c3cc(Cl)c(O)c(Cl)c3)nc2c1N[C@H]1CC[C@H](CN(C)C)CC1
The essentials:
as §1

Compound in assay [13]: CC(C)(C)Cn1c(N)nc2ccc(-c3[nH]c(C(C)(C)C)nc3-c3ccc(F)cc3)nc21 [ralimetinib]
Put shortly: as §1

Compound in assay [14]: CC(C)(O)CC(=O)NCCn1ccc2ncnc(Nc3ccc(Oc4cccc(C(F)(F)F)c4)c(Cl)c3)c21
The essentials: as §1

Compound in assay [15]: CC(C)C1=C2N=C(C=C(N2N=C1)NCC3=CC=CC=C3)NCCCCCCN
Put shortly:
as §1

Compound in assay [16]: CC(C)C[C@@H](C=O)NC(=O)[C@H](CC(C)C)NC(=O)[C@H](CC(C)C)NC(=O)OCc1ccccc1
Put shortly:
as §1

Compound in assay [17]: CC(C)N(C[C@H]1O[C@@H](n2cnc3c(N)ncnc32)[C@H](O)[C@@H]1O)[C@H]1C[C@@H](CCc2nc3cc(C(C)(C)C)ccc3[nH]2)C1 [pinometostat]
Put shortly:
as §1

Compound in assay [18]: CC1=C(C(CC(=O)N1)C2=CC=C(C=C2)C(F)(F)F)C(=O)NC3=C(C=C4C(=C3)C=NN4)F
Put shortly: as §1

Compound in assay [19]: CC1=C(C2=C(C=C1)C(=O)C3=CC=CC=C3N2CCCN)C
Put shortly: as §1

Compound in assay [20]: C1=CC=C2C(=C1)C3=NNC4=CC=CC(=C43)C2=O
The essentials: as §1

UniProt O15066, sequence (O15066 whole entry, looked up): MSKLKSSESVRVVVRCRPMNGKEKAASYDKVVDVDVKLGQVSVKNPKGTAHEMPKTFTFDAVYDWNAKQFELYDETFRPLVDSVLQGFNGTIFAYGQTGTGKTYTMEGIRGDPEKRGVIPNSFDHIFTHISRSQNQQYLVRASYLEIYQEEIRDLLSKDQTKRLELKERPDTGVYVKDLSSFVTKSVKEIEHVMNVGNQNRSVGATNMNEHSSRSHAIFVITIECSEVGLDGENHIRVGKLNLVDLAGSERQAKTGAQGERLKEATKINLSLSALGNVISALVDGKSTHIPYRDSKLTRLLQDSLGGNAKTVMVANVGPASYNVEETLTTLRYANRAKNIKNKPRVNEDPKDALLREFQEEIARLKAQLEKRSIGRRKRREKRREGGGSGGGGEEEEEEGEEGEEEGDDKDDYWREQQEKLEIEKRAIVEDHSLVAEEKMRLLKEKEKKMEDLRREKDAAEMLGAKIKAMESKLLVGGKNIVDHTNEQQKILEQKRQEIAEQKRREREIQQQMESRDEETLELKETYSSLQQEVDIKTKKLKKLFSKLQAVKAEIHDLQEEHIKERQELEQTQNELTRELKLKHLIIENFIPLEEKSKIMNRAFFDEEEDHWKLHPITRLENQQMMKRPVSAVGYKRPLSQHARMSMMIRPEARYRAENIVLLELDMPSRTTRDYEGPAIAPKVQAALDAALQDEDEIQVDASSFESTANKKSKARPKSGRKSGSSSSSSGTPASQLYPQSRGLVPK
UniProt Q92585, sequence (Q92585 whole entry, looked up): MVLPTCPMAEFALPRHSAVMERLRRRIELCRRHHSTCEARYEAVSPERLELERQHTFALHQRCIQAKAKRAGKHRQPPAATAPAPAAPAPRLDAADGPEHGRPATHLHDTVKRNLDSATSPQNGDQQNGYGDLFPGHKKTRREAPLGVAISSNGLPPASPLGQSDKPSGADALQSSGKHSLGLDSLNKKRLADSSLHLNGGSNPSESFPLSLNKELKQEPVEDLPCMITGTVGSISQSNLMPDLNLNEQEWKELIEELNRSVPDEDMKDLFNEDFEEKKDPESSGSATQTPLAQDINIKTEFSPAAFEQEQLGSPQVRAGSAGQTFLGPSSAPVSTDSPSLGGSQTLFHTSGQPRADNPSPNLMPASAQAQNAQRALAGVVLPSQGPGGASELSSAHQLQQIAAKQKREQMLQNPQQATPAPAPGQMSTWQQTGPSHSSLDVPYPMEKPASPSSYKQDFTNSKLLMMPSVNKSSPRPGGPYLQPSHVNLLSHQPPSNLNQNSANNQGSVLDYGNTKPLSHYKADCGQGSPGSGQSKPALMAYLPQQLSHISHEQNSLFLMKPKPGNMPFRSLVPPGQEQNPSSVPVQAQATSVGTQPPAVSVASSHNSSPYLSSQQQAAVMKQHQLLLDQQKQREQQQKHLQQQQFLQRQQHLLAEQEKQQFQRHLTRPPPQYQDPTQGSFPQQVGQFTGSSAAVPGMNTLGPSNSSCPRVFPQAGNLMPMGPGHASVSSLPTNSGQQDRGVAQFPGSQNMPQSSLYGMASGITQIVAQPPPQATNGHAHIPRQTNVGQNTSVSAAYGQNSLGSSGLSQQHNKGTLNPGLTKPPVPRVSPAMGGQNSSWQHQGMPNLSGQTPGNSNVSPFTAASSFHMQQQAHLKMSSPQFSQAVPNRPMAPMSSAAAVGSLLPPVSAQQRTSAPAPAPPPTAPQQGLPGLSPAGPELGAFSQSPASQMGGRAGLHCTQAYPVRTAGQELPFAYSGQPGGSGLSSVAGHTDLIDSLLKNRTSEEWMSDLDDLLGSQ
UniProt Q9BQD3, sequence (Q9BQD3 whole entry, looked up): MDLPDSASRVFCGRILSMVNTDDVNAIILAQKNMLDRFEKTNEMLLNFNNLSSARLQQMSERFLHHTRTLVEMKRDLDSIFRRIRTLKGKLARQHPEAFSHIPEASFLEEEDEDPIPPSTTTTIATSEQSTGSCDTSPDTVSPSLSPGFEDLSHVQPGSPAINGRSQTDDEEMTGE
UniProt Q9NUN5, sequence (Q9NUN5 whole entry, looked up): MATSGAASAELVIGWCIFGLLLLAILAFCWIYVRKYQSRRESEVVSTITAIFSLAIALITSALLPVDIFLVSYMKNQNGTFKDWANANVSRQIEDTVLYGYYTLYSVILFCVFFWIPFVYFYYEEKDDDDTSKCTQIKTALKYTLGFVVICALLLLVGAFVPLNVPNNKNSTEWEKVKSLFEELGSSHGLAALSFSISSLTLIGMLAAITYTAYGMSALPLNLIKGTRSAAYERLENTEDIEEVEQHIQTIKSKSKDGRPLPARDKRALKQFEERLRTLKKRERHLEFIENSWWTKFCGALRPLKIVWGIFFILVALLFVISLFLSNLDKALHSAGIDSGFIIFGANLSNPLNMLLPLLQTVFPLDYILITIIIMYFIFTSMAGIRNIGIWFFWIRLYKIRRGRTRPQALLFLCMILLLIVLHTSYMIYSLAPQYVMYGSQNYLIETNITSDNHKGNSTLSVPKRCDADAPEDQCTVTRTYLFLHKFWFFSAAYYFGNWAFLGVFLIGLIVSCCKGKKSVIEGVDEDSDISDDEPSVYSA
UniProt Q9Y4K4, sequence (Q9Y4K4 whole entry, looked up): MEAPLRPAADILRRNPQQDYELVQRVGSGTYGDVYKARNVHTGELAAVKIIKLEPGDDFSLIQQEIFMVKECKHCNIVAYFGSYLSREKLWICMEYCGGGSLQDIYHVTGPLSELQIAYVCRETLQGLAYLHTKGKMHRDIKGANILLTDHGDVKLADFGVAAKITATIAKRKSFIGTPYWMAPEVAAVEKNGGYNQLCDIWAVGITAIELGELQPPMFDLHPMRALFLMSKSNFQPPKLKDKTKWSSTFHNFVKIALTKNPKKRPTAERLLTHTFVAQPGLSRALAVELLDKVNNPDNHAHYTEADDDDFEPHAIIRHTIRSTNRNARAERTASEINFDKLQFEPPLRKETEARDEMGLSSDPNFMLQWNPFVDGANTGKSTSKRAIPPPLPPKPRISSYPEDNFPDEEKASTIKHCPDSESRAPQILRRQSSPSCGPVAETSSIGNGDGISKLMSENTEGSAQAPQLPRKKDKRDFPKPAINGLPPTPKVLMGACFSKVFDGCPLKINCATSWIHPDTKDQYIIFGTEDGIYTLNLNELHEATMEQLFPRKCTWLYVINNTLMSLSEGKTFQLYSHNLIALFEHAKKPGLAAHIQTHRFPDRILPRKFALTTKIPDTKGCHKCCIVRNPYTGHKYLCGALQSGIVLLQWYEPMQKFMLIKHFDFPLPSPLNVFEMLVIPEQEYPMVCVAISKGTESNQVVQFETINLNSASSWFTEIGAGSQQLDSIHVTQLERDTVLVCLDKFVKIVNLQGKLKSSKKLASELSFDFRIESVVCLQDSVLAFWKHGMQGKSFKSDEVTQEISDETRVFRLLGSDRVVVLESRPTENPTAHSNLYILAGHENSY
UniProt Q86X29, sequence (Q86X29 whole entry, looked up): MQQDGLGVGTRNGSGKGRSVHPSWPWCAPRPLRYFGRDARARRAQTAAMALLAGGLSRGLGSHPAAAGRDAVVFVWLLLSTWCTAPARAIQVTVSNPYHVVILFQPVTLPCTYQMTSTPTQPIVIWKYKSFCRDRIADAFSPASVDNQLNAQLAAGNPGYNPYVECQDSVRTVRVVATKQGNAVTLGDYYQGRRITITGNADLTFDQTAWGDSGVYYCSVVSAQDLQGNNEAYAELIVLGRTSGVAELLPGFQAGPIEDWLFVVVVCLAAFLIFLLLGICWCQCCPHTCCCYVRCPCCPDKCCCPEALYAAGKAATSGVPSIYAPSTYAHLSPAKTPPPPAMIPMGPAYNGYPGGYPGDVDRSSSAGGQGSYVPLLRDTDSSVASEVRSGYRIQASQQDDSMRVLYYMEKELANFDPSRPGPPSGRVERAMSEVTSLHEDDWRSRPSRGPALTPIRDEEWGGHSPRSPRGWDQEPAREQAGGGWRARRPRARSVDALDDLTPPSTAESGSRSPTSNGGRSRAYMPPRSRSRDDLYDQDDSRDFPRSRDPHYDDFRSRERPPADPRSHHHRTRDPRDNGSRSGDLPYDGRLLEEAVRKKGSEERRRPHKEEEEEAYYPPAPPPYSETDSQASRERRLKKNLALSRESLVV
UniProt Q16891, sequence (Q16891 whole entry, looked up): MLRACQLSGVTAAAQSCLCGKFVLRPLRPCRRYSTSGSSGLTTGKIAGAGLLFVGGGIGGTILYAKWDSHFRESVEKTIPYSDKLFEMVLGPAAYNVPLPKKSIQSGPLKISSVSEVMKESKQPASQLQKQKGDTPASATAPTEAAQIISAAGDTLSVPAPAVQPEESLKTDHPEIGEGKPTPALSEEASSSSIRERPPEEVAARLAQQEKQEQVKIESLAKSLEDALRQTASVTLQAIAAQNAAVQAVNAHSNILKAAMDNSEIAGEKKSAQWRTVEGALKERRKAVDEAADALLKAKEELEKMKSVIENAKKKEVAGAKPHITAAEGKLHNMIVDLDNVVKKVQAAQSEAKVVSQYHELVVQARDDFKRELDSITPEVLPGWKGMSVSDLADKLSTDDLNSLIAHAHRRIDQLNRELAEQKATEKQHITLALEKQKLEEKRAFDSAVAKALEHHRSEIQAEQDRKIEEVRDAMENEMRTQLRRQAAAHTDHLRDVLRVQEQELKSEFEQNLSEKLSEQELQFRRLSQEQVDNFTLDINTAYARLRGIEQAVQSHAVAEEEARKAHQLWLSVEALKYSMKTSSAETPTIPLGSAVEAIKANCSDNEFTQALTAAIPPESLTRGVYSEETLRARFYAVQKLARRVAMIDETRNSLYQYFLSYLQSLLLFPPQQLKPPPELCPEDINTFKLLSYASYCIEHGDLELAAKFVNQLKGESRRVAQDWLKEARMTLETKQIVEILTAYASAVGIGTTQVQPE
UniProt Q9NX70, sequence (Q9NX70 whole entry, looked up): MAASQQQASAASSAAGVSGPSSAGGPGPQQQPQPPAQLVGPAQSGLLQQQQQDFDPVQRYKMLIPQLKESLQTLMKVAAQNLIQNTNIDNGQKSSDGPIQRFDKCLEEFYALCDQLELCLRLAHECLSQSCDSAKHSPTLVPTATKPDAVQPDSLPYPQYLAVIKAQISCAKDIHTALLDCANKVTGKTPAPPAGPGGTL

For MAP4K5 (UniProt Q9Y4K4), the log2 fold change is -0.001 in assay [1]; 0.057 in assay [2]; 0.05 in [3]; 0.051 in assay [4]; 0.143 in [5]; -0.025 in assay [6]. Moreover, the log2 fold change in assay [7] was -0.039; in assay [8], -0.083; in [9] it was 0.152; in [10], -0.02; in [11] it was 0.067; in [12] it was -0.289 (active). Further, the log2 fold change in [13] is -0.045; in assay [14] it was -0.057; in assay [15], -0.034; in assay [16], 0.034; in assay [17], -0.014; in assay [18], -0.046. In addition, in assay [19], the log2 fold change is -0.02.
As to KXD1 (UniProt Q9BQD3), the log2 fold change in [1] is 0.069; in assay [2], 0.018; in assay [3], 0.011; in [4] it was -0.005; in assay [5], 0.083; in assay [6], 0.024. In addition, the log2 fold change in [7] was 0.01; in [20], 0.018; in assay [8], 0.022; in [9], 0.036; in assay [11] it was 0.092; in [12], -0.073. Further, the log2 fold change in assay [13] was -0.053; in assay [14], 0.034; in assay [15], -0.181; in assay [16], 0.041; in assay [19] it was 0.057.
Consider KIF3B (UniProt O15066), for which the log2 fold change is -0.015 in [1]; 0.016 in assay [2]; -0.015 in [3]; -0.108 in [4]; -0.02 in assay [5]; 0.004 in assay [6]. For the same target, the log2 fold change in assay [7] is -0.029; in [20] it was 0.077; in [8] it was -0.101; in assay [9], -0.039; in assay [10], 0.06; in [11], -0.029. Also, the log2 fold change in assay [12] is 0.016; in [13], -0.048; in assay [14] it was 0.018; in assay [15], -0.021; in assay [16], 0.068; in [17] it was 0.033. Also, the log2 fold change in [19] was -0.008.
As for IMMT isoform 2 (UniProt Q16891), the log2 fold change in assay [1] is -0.057; in assay [2], 0.043; in [3], 0.051; in assay [4] it was -0.022; in assay [5], -0.07; in assay [6] it was -0.021. The log2 fold change in [7] was -0.026; in assay [20], 0.021; in assay [8], 0.007; in [9] it was 0.047; in assay [10] it was 0.053; in [11] it was -0.011. Besides, the log2 fold change in assay [12] is 0.022; in [13] it was 0.054; in [14], 0.051; in assay [15] it was 0.015; in [16] it was -0.028; in assay [17] it was 0.058. Also, the log2 fold change was 0.035 in assay [18] and -0.106 in assay [19].
As for LMBRD1 (UniProt Q9NUN5), the log2 fold change in assay [1] was 0.075; in assay [2] it was -0.055; in assay [3], 0.211; in assay [4], -0.014; in [5] it was 0.226; in [6], 0.113. Also, the log2 fold change in assay [7] was -0.051; in assay [20] it was -0.027; in assay [8], -0.142; in [9], 0.033; in [11], 0.036; in assay [12] it was 0.026. Moreover, the log2 fold change in [13] is 0.088; in assay [14], -0.059; in [15], -0.708 (active); in [16] it was -0.022; in assay [18] it was 0.088; in assay [19] it was -0.086.
As for MAML1 (UniProt Q92585), the log2 fold change in assay [1] is 0.369; in [3], 0.004; in assay [4], 0.082; in assay [7], -0.004; in assay [10], 0.117; in assay [13], 0.013. In addition, the log2 fold change in assay [14] was 0.02; in assay [15], 0.016; in assay [16], -0.043; in [17], -0.133.
Regarding JAK3 (UniProt P52333), the log2 fold change in assay [1] was -0.178; in assay [3], 0.062; in assay [4] it was -0.013; in assay [6] it was 0.021; in assay [7], -0.207; in assay [8], 0.059. The log2 fold change in assay [9] is -0.024; in [10] it was -0.01; in assay [11] it was -0.052; in assay [13], -0.184; in assay [14], -0.045; in assay [15], 0.072. The log2 fold change in assay [16] was -0.043; in [17] it was -0.082; in assay [18], 0.009; in assay [19], -0.089.
As for MED29 (UniProt Q9NX70), the log2 fold change was -0.016 in assay [1]; 0.008 in [2]; 0.062 in [4]; -0.089 in [5]; -0.015 in [20]; -0.215 in [12]. The log2 fold change in assay [15] was -0.038; in [18], -0.08.
As for LSR isoform 3 (UniProt Q86X29), the values for the log2 fold change in assay [8], in assay [9] and in [19] were -0.169, 0.25 and -0.106, respectively.
